Out of some 300,000 compounds screened, about 3,300 (1.1%) were called active. Roughly 6% stayed inconclusive and do not appear here. What follows is part of a selection rich in actives, with near analogues and random picks from the rest. A number with no mark means an inactive call.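 Rule for the calls: active = more than half of the replicate wells show a fall in the fluorescence ratio signal beyond about 16% (limit read from the data, passing the limit was not always enough); inconclusive = exactly half of the replicate wells pass the set limit; inactive = fewer than half of replicates pass the limit.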
tested on: Ran GTPase (GTP-bound) - importin-beta complex; assay: inhibitors of RanGTP-importin-beta interaction, primary screen, biochemical, FRET, CFP-Ran, YFP-importin-beta, homogeneous (AID 2216); settings: cell-free CFP-Ran/YFP-importin-beta FRET ratio; active compounds read high; concentration not given here;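 note: 0% = DMSO wells and 100% = Ran loaded with GDP instead of GTP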

| SMILES | inhibition |
| --- | --- |
| CCCOc1ccc(Cl)cc1Nc1nc(NCCO)nc(N2CCCC2)n1 | -4.43% |
| CN(C)c1ccc(/C=N/Nc2cc(N3CCOCC3)nc(N3CCOCC3)n2)cc1 | 25.8% (active) |
| COc1ccccc1C(=O)Nc1ccccc1C(=O)Nc1ccccc1 | 3.3% |
| COc1cc(-c2nnc(NC(=O)C3=COCCO3)o2)cc(OC)c1OC | -0.69% |
| CCOc1ccc(CCNC(=O)COC(=O)c2c(OC)cccc2OC)cc1OCC | 1.08% |
| O=c1c(-c2ccccc2)coc2cc(O)ccc12 | -0.924% |
| O=C(CNS(=O)(=O)c1ccccc1)N1CCN(C(=O)c2ccco2)CC1 | 1.51% |
| O=C(NNc1c2ccccc2nc2ccccc12)c1cc2ccccc2cc1O | 46.1% (active) |
| CNC(=O)c1cc2c(ccc3ccccc32)oc1=N | 35.7% (active) |
| Cc1ccc(S(=O)(=O)CCC(=O)OCC(=O)N(C)C2CCS(=O)(=O)C2)cc1 (stereo not drawn) | -1.57% |
| COc1ccc(C(=O)N/N=c2\oc3ccccc3cc2C(N)=O)cc1 | 4.55% |
| Cc1cccn2c(=O)c3cc(C(=O)NC4CCCCC4)sc3nc12 | 2% |
| CCOc1ccccc1C1C(C(=O)OC)=CN(C)C=C1C(=O)OC | 118% (active) |
| O=C(NCc1ccc2c(c1)OCO2)c1c(O)nc2sccn2c1=O | -0.147% |
| CCN1C(=O)[C@@H]2[C@@H](c3ccc(-c4ccccc4)cc3)N3CCCC[C@@]3(C(=O)OC)[C@@H]2C1=O | -2.21% |
| CCN(CC)CCN1C(=O)C(=O)/C(=C(/O)c2ccc(OC)c(OC)c2)C1c1ccccn1 (stereo not drawn) | 33.8% (active) |
| Cc1cc(-c2nnc(SCC(=O)Nc3ccc(S(N)(=O)=O)cc3)n2N)n[nH]1 | 0.809% |
| CCOc1ccc2nc(N3CCCN(C(=O)Nc4ccccc4C)CC3)c(C#N)cc2c1 | 119% (active) |
| CS(=O)(=O)N(CC(O)Cn1c2ccccc2c2ccccc21)c1cccc2ccccc12 (stereo not drawn) | 2.16% |
| N#C/C(=C\c1ccc(N2CCOCC2)o1)C(=O)N1CCOCC1 | 56.4% (active) |
| N#Cc1c(C(F)(F)F)cc(-c2ccc(Cl)cc2)nc1SCC(=O)O | -1.29% |
| O=C(Nc1cccc2ncccc12)C(Cl)(Cl)Cl | -1.34% |
| COc1cccc(C(=O)NNC(=O)c2cccc(F)c2)c1 | -3.67% |
| NC(=O)c1c(NC(=O)c2ccccc2)sc2c1CCCC2 | 3.77% |

| SMILES | inhibition |
| --- | --- |
| CC(C)N(C(=O)Cn1cc(S(=O)(=O)CC(=O)N2CCOCC2)c2ccccc21)C(C)C | 2.93% |
| O=C(c1ccc(NS(=O)(=O)c2ccc3[nH]c(=O)[nH]c3c2)cc1)N1CCCCC1 | 0.81% |
| COc1ccc(N=Nc2ccc(O)c(P(=O)(c3ccccc3)c3ccccc3)c2)cc1 | -0.168% |
| O=C(NCc1cccnc1)c1cc(S(=O)(=O)N2CCOCC2)c(Cl)cc1Cl | -0.678% |
| CC(Sc1nnc2c(n1)C1CCC2(C)C1(C)C)C(=O)Nc1ccccc1 (stereo not drawn) | 27% (active) |
| COc1ccc(CCn2c(=N)c(C(=O)NCc3ccco3)cc3c(=O)n4cccc(C)c4nc32)cc1 | 21.1% (active) |
| CCOC(=O)c1ccc(NC(=O)c2c(NCc3ccccc3)[nH]c(=O)[nH]c2=O)cc1 | -5.92% |
| COc1cc(OC)c(OC)cc1CN1CCN(C(=O)c2cccc3ccccc23)CC1 | 2.06% |
| COc1cc(/C=C(\C#N)c2nc3ccccc3[nH]2)ccc1O | -13.2% |
| Cc1ccc(C)c(-c2nnc(NC(=O)CS(=O)(=O)c3ccccc3)o2)c1 | -0.829% |
| O=C1c2ccccc2C(=O)c2c1cccc2N1CCN(C/C=C/c2ccccc2)CC1 | -1.77% |
| CCOc1ccc(C(=O)NC2CCN(C(=O)Nc3ccccc3OC)CC2)cc1 | -1.22% |
| CCOc1ccc(C(=O)CCN2CCOCC2)cc1 | 4.03% |
| CCCCCOc1ccc(CSC2=NCCN2)cc1[N+](=O)[O-] | -3.18% |
| CC(C)Oc1ccc(S(=O)(=O)N2CCOCC2)cc1NC(=O)C1CSC2(C)CCC(=O)N12 (stereo not drawn) | -2.87% |
| COc1ccc(C(=O)OCC(=O)c2ccc(Cl)s2)c(OC)c1OC | 0.711% |
| CCCc1ccc(-c2c(C)sc(NC(=O)c3ccnn3C)c2C#N)cc1 | 69.5% (active) |
| CCCCN1C(=O)/C(=C2/Sc3ccc(Cl)cc3N2CC)SC1=S | 0.428% |
| CCOC(=O)c1c(NC(=O)NC(C)(C)C)sc2c1CCN(C)C2 | 12% |
| COC(=O)c1ccc(C(=O)OC)c(NC(=S)N2CCCCC2)c1 | 55.3% (active) |
| Cc1ccc(-c2csc(NCCc3nc4cc(Cl)c(Cl)cc4n3CCOCCO)n2)cc1 | 3.23% |
| Cc1nc2ccccc2c(=O)n1-c1ccc(F)c(NC(=O)c2cccs2)c1 | 7.77% |
| COc1ccc2nc(N3CCCC(O)C3)c(C#N)cc2c1 (stereo not drawn) | 57.2% (active) |
| COc1ccccc1-n1ccnc(SCC(=O)NC2CCCCC2)c1=O | -1.18% |

| SMILES | inhibition |
| --- | --- |
| COc1ccc(C2/C(=C(/O)c3ccc(OC(C)C)cc3)C(=O)C(=O)N2CCCN2CCOCC2)cc1 (stereo not drawn) | -1.52% |
| O=C(/C(=C/c1cccc(Cl)c1)c1nc2ccccc2[nH]1)c1ccccc1 | 2.15% |
| COCc1ccc(C(=O)N2CCc3c([nH]c4ccccc34)C2c2ccccn2)s1 (stereo not drawn) | 0.202% |
| CCOC(=O)c1cc(NC(=O)c2cccnc2)ccn1 | -2.83% |
| COc1ccc(C(CNC(=O)c2cccc(NS(=O)(=O)c3ccc(C)c(F)c3)c2)N2CCCC2)cc1 (stereo not drawn) | -0.978% |
| Cn1cncc1COC(=O)c1ccc(Cl)cc1 | 0.688% |
| Cc1cccc(NC(=O)c2ccc(S(=O)(=O)N(C)CC3CCCO3)cc2)c1C (stereo not drawn) | -0.172% |
| Cc1cc(NC(=O)CCS(=O)(=O)c2ccc(F)cc2)no1 | -2.56% |
| CC(=O)N/C(=C\c1ccccc1)C(=O)OC(C)C(=O)N(C)c1ccccc1 (stereo not drawn) | 1.82% |
| CCCNC(=O)CCn1cc(-c2ccc(OC)cc2)nc1CCN | -0.23% |
| COC(=O)Cc1ccc(OCC(=O)Nc2ccc(OC(F)(F)F)cc2)cc1 | -0.217% |
| CCOC(=O)C1CCN(Cc2c(C(=O)N3CCOCC3)nc3c(C)cccn23)CC1 | -0.645% |
| COc1ccc(/C=C(\C#N)c2c[nH]c3ccccc23)cc1 | 17.3% (active) |
| COc1ccc(/C=C(\C#N)C(=O)ONC2=NCCCCC2)cc1 | 2.96% |
| CC(=O)N[C@H]1[C@H]([C@H](O)[C@H](O)CO)OC(C(=O)O)=C[C@@H]1O | 1.4% |
| COc1ccccc1N(C)S(=O)(=O)c1ccc(Cl)c(C(=O)Nc2ccncc2)c1 | -1.81% |
| COC(=O)c1cc(OC)c(OC)cc1NC(=O)CSc1ccc(C)cc1 | -0.733% |
| O=C(Nc1ccc2nc3n(c(=O)c2c1)CCCCC3)c1ccccc1Cl | -0.768% |
| O=C(CNC(=O)C12CC3CC(CC(C3)C1)C2)OCC(=O)N1CCCCC1 | 9.25% |
| O=C(COC(=O)Cn1[nH]c(=O)c2ccccc2c1=O)Nc1c(Cl)cccc1C(F)(F)F | 0.554% |
| O=C(Nc1cnccn1)c1cccnc1 | 15.8% (active) |
| COc1ccccc1NS(=O)(=O)c1ccc(C(=O)N2CCN(c3ccccc3O)CC2)cc1 | 1.18% |
| CCN1N=C(c2ccccc2)CCC1=O | 2.2% |
| N=c1oc2ccccc2cc1C(=O)N/N=C/c1ccccc1 | 3.47% |

| SMILES | inhibition |
| --- | --- |
| Cn1c(SCC(=O)c2ccccc2)ncc(C(=O)Nc2ccc(F)cc2)c1=O | 0.558% |
| N#C/C(=C\c1ccc(-c2cccc([N+](=O)[O-])c2)o1)C(=O)NCCN1CCOCC1 | 2.98% |
| COc1ccc(-n2cnc3cc(NCc4ccco4)ccc32)cc1 | 23% (active) |
| O=C(Nc1ccc(Cl)cc1)N1CCc2[nH]c3ccccc3c2C1 | 29.2% (active) |
| CCOc1ccc(C2C(C#N)=C(N)N(N(C)C)C3=C2C(=O)CCC3)cc1 (stereo not drawn) | -2.69% |
| CC(C)c1ccc(S(=O)(=O)N2CCN(C(=O)CN3C(=O)NC(C)(c4ccccc4)C3=O)CC2)cc1 (stereo not drawn) | 0.837% |
| Cc1c(C)n2c(SCC(=O)NC3CCCC3)nnc2[nH]c1=O | 1.36% |
| Cc1ccc(N2CCN(c3ccc(C)cc3)C2c2ccccn2)cc1 | 20.1% (active) |
| O=C(CCCCO)c1ccc(O)c(Cl)c1 | -9.87% |
| O=C(COC(=O)c1ncc(Cl)c(Cl)c1Cl)NNC(=O)c1ccccc1 | 7.08% |
| Cc1ccc(OCC(=O)Oc2ccccc2[N+](=O)[O-])cc1 | 0.472% |
| CCOC(=O)c1c(C)oc2cc(Sc3ccccc3)c(O)c(O)c12 | -4.55% |
| CCN(CC(=O)Nc1c(F)cccc1F)C(=O)C1CCC1 | 0.154% |
| COc1ccc(N2CCN(C(=O)COC(=O)c3cccc(S(=O)(=O)Nc4ccccc4OC)c3)CC2)cc1 | -1.93% |
| COc1ccc(CCNC(=O)Cn2c(=O)n(CC3CCCO3)c(=O)c3ccccc32)cc1OC (stereo not drawn) | -2.65% |
| CCCc1cc(=O)oc2c(C)c(O)c(CN3CCCCC3)cc12 | 58.6% (active) |
| O=C(CN1CCOCC1)Nc1c(-c2ccccc2)c2cc(Br)ccc2[nH]c1=O | -3.33% |
| COc1ccccc1C(=O)NC(CCSC)C(=O)N1CCN(C/C=C/c2ccccc2)CC1 (stereo not drawn) | 0.266% |
| O=C(CSc1ccccn1)N1CCN(S(=O)(=O)c2ccc(Cl)cc2)CC1 | -1.48% |
| CCc1nnc(NS(=O)(=O)c2ccc(NC(=O)c3cccc(OC(F)(F)C(F)F)c3)cc2)s1 | -0.123% |
| CCN1CC=C2C(C#N)=C(N)C(C#N)(C#N)[C@H](c3ccoc3)[C@H]2C1 | 47.8% (active) |

From PubChem BioAssay AID2216 (Broad Institute, 2009)
